Consider 24 compounds from PubChem BioAssay (Tox21).

The structures appear in SMILES notation. Values without a mark were called inactive. Inconclusive results are not listed. Activity calls are given as the source filed them. Unless noted, calls follow the shape of the dose curve; as a rule, active = well fitted curve in the direction sought with a large enough effect in the repeat runs; inconclusive = weak or mixed curves; inactive = no such curve, though single readings can be large; an effect the other way counts as inactive or inconclusive.

Assay [1] has as its target Thyrotropin receptor (Homo sapiens) (UniProt P16473). The assay can be described thus: qHTS assay to identify small molecule antagonists of the thyroid stimulating hormone receptor (TSHR) signaling pathway (AID 1259385; calls by dose curve; also: nearly all actives have a fitted effect of over 20% in size). The essentials: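 TSHR-HEK293 cells (800/well) plated 18 h, then compounds with Ro20-1724 and TSH at 1.5 ng/mL final, 30 min at room temperature. cAMP quantified by HTRF (cAMP-d2/anti-cAMP-cryptate, 1 h); 15 concentrations in triplicate.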
For orientation: In qHTS, concentration-response curves come from the screen itself.

A short description of assay [2]: qHTS assay to identify small molecule agonists of the estrogen receptor alpha (ER-alpha) signaling pathway in the presence of an antagonist - cell viability counter screen (AID 1259386).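 Also: cells exposed to compounds for 22 h at 37 °C before the viability read; nearly all actives have a fitted effect of over 30% in size.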 Also: potency is read from the fitted curve at half-maximal effect. As to activity change, negative = cytotoxicity: series mostly up to about 92 µM. The method, boiled down:
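The test measures whether compounds kill ER-alpha reporter cells (VM7Luc4E2) under antagonist co-treatment (ICI-182,780, 10.0nM). Fluorescence from CellTiter-Fluor is read after a 22hr exposure.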

Assay [3] deals with Progesterone receptor (Homo sapiens) (UniProt P06401). The assay can be described thus: qHTS assay to identify small molecule agonists of the progesterone receptor (PR) signaling pathway (AID 1346784; calls by dose curve; also: nearly all actives have a fitted effect of over 30% in size). The method, boiled down:
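The screen uses PR-UAS-bla HEK 293T cells in charcoal-stripped serum (2%). Compounds are applied for 16 hr at 37C after a 6 hr pre-incubation, and reporter activity is detected with a FRET beta-lactamase substrate after 2 hr at room temperature.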

Assay [4] has the same target. The assay can be described thus: qHTS assay to identify small molecule antagonists of the progesterone receptor (PR) signaling pathway (AID 1346795; active = well fitted inhibition curve with a large enough effect in the signal ratio in the repeat runs, not every such curve was filed as active; the % refers to the signal ratio). The method, boiled down:
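After 6 hr plating at 37C in 2% stripped-serum medium, PR-UAS-bla HEK293T cells got compounds, then 1 nM R5020. Sixteen hours later, LiveBLAzer substrate was applied for 2 hr at room temperature and fluorescence was recorded.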

Assay [5] in a line: qHTS assay to identify small molecule antagonists of the progesterone receptor (PR) signaling pathway - cell viability counter screen (AID 1346798). Also: series mostly up to about 92 µM; nearly all actives have a fitted effect of over 50% in size. The essentials:
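Viability was determined by ATP-based luminescence (CellTiter-Glo) in PR-UAS-bla HEK293T cells cultured in 2% charcoal-stripped serum and incubated 16 hr with compounds under R5020 stimulation.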

Assay [6] can be described thus: qHTS assay to identify small molecule agonists of the progesterone receptor (PR) signaling pathway - cell viability counter screen (AID 1346799; calls by dose curve; also: nearly all actives have a fitted effect of over 45% in size). The essentials:
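Viability was scored by ATP luminescence (CellTiter-Glo, 30 min, room temperature) in the same wells used for the reporter readout, after 16 hr compound exposure of PR-UAS-bla HEK293T cells.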

Assay [7] in a line: qHTS assay to identify small molecule antagonists of the TGF-beta/Smad signaling pathway - cell viability counter screen (AID 1346824). Also: nearly all actives have a fitted effect of over 50% in size. The method, boiled down:
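SBE-bla HEK 293T cells, incubated overnight, then compound plus 0.25 ng/mL TGF-beta1 (stock added) for 5 hr at 37 C. Viability was read in the same wells by CellTiter-Glo luminescence after 30 min at room temperature.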

Assay [8] can be described thus: qHTS assay to identify small molecule agonists of the TGF-beta/Smad signaling pathway - cell viability counter screen (AID 1346829). Also: top concentration of the series differs between compounds; nearly all actives have a fitted effect of over 45% in size. The essentials:
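Compound-treated SBE-bla HEK 293T cells (5 hr, 37 C) were assessed for viability with CellTiter-Glo in parallel with the reporter read.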

The target in assay [9] is Thyrotropin-releasing hormone receptor (Homo sapiens) (UniProt P34981). Put plainly: qHTS assay to identify small molecule antagonists of the thyrotropin-releasing hormone receptor (TRHR) signaling pathway (AID 1346877; active = well fitted inhibition curve with a large enough effect in the repeat runs, not every such curve was filed as active; also: series mostly up to about 51 µM). The essentials:
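Overnight-plated (18 h, 37 °C) HEK293 cells expressing TRHR were dye-loaded 2 h, treated with compound, then stimulated with TRH at 1 nM final. Fluorescence intensity was captured every second for 3 min.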

The nature of assay [10]: qHTS assay to identify small molecule agonists of the TGF-beta/Smad signaling pathway (AID 1346859; active = well fitted activation curve with a large enough effect in the signal ratio in the repeat runs, not every such curve was filed as active; the % refers to the signal ratio; also: series mostly up to about 77 µM). The essentials:
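Dual-wavelength fluorescence (460/530 nm emission) quantified beta-lactamase expression under the Smad binding element in HEK 293T cells following 5 hr compound treatment at 37 C.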
% is scaled to controls: 0 for no effect and ±100 for the full control effect.

Sequence of Thyrotropin-releasing hormone receptor (Homo sapiens) (P34981 whole entry, looked up): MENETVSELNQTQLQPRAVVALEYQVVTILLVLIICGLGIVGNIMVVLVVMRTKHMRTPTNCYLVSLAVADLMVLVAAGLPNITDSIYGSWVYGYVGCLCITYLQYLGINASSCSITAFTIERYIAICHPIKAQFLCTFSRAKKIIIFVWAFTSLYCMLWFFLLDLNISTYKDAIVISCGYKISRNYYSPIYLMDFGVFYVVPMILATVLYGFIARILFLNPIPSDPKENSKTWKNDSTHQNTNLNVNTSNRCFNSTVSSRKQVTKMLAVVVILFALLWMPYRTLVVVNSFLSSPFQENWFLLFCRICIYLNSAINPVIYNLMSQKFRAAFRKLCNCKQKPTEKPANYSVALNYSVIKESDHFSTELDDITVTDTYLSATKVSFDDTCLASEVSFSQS
Sequence of Progesterone receptor (Homo sapiens) (P06401 whole entry, looked up): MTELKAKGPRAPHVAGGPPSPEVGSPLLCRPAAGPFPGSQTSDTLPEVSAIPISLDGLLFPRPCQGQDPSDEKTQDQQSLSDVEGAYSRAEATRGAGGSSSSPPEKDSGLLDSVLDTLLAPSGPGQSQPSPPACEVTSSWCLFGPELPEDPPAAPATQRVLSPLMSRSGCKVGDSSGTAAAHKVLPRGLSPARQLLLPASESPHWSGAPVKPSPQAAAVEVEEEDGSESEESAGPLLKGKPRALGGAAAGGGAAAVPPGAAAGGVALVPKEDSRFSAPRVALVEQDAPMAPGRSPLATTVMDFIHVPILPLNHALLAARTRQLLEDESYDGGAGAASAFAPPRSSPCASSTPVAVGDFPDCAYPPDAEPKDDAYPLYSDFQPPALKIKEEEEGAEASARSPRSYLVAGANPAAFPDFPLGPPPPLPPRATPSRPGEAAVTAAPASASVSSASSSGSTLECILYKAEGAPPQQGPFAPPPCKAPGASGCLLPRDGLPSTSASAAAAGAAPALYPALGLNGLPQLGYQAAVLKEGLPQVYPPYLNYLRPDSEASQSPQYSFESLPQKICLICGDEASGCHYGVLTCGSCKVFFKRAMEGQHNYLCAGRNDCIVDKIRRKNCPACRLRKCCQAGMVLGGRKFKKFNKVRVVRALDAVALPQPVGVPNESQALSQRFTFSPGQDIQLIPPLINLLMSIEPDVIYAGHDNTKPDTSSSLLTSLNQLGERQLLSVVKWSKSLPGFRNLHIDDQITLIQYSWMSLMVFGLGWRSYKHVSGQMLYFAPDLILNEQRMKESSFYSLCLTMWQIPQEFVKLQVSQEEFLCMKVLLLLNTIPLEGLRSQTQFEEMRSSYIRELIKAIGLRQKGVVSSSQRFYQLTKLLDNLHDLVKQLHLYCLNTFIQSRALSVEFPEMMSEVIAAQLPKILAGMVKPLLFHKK
Sequence of Thyrotropin receptor (Homo sapiens) (P16473 whole entry, looked up): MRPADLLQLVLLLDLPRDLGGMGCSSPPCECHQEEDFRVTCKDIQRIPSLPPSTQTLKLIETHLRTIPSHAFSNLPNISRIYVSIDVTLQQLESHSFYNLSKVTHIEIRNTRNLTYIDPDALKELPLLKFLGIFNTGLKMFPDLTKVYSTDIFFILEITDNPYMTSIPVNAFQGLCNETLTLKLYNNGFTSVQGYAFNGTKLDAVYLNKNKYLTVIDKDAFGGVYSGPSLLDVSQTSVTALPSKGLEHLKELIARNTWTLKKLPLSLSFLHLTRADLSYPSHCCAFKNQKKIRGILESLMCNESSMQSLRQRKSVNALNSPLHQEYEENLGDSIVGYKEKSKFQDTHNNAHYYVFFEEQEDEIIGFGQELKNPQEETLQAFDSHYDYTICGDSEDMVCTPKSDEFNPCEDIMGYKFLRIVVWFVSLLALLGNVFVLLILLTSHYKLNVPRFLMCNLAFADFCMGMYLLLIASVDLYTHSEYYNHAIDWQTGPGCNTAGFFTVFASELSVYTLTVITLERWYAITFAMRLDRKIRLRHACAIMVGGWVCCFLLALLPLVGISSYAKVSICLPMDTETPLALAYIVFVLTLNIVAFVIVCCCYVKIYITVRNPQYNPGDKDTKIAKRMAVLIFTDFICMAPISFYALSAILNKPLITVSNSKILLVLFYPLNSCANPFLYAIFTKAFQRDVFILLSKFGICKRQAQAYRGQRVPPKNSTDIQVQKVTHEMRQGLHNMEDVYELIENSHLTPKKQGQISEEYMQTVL

As for `O=C(O)CCCc1c[nH]c2ccccc12`, the Potency entry in assay [1], in [2], in [3], in assay [4], in assay [5] and in assay [6] was “inactive” each time. In addition, the Potency entry in assay [8] was “inactive”. Further, the compound was called inactive in assay [7] and in assay [9].

In the case of `O=C(NC(Cc1cc(=O)[nH]c2ccccc12)C(=O)O)c1ccc(Cl)cc1` (stereo not given), the Potency result in [1], in assay [2], in assay [3], in assay [4], in assay [5] and in assay [6] was “inactive” throughout. Moreover, the Potency result in assay [8] and in [10] was “inactive” throughout. Further, the outcome in assay [7] and in assay [9] was inactive.

With `CC/C=C\C/C=C\C/C=C\CCCCCCCC(=O)OCC`, the Potency entry in assay [1], in [2], in [3], in [4], in assay [5] and in [6] was “inactive” in each case. For the same compound, in assay [8], the Potency result was “inactive”. The compound was called inactive in assay [7] and in assay [9].

As for `CCNc1nc(N)nc(Cl)n1`, the Potency result in assay [1], in assay [2], in assay [3], in assay [4], in assay [5] and in [6] was “inactive” throughout. The Potency entry in [8] and in assay [10] was “inactive” throughout. Also, the compound was called inactive in assay [7] and in assay [9].

As for `CCSC(=O)N(CC)CC`, the Potency result in assay [1], in assay [2], in [3], in assay [4], in assay [5] and in [6] was “inactive” in each case. In addition, the Potency result in assay [8] and in [10] was “inactive” throughout. The outcome in assay [7] and in assay [9] was inactive.

In the case of `COC(=O)CC(C(C)=O)C(=O)OC` (stereo not given), the Potency entry in assay [1], in assay [2], in assay [3], in [4], in assay [5] and in [6] was “inactive” throughout. Further, the Potency result in [8] and in assay [10] was “inactive” each time. Also, the outcome in assay [7] and in [9] was inactive.

Consider `CCC(C)(C)C(=O)O`, for which the Potency result in [1], in [2], in assay [3], in assay [4], in [5] and in assay [6] was “inactive” in each case. In addition, the Potency result in assay [8] and in assay [10] was “inactive” in each case. In addition, the compound was called inactive in assay [7] and in assay [9].

As to `Oc1cccc2[nH]ccc12`, the Potency entry in [1], in [2], in assay [3], in [4], in assay [5] and in assay [6] was “inactive” throughout. For the same compound, the Potency result in [8] and in [10] was “inactive” in each case.

Consider `O=C(Nc1ccc(C(=O)O)c(O)c1)c1ccccc1`, for which the Potency entry in assay [1], in assay [2], in assay [3], in assay [4], in assay [5] and in assay [6] was “inactive” throughout. Moreover, in [8], the Potency entry is “inactive”. Also, the compound was classed as inactive in [7] and in assay [9].

Take `CCCCCc1ccco1`: the Potency result in [1], in assay [2], in [3], in assay [4], in assay [5] and in assay [6] was “inactive” each time. Also, the Potency result in assay [8] and in [10] was “inactive” each time. Also, the compound was classed as inactive in assay [7] and in assay [9].

As for `CC(C)(C)S`, the Potency result in assay [1], in assay [2], in [3], in assay [4], in assay [5] and in assay [6] was “inactive” each time. In [8], the Potency result is “inactive”. Besides, the compound was called inactive in assay [7] and in [9].

Take `CCC(Cl)CC(Cl)C(Cl)C(Cl)C(Cl)C(C)Cl` (stereo not given): the activity change, negative = inhibition is -0.191% [at 19 µM] in assay [1] and -4% [at 18.9 µM] in assay [4]. Besides, the activity change, negative = cytotoxicity is 5.27% [at 19 µM] in assay [2], -5.89% [at 18.9 µM] in [5], 9.92% [at 19 µM] in assay [6] and 0% [at 15.8 µM] in assay [8]. Further, the activation in assay [3] is -2.07% [at 19 µM]. The viability change, negative = cytotoxic in [7] is -12.4% [at 15.8 µM]. In assay [9], the activity, negative = inhibition is 0.125% [at 10.5 µM].

Consider `Nc1c(Cl)cc(Cl)cc1[N+](=O)[O-]`, for which the Potency result in assay [1], in assay [2], in assay [3], in [4], in [5] and in [6] was “inactive” each time. Further, the Potency result in assay [8] and in [10] was “inactive” each time. In addition, the call in [7] and in assay [9] was inactive.

With `Cc1ccc(NC(=O)N(C)C)cc1NC(=O)N(C)C`, the Potency result in assay [1], in assay [2], in assay [3], in [4], in assay [5] and in assay [6] was “inactive” each time. Further, the Potency result in [8] and in assay [10] was “inactive” throughout. In addition, the call in assay [7] and in assay [9] was inactive.

Consider `Cc1cc(CCC(=O)OCCOCCOCCOC(=O)CCc2cc(C)c(O)c(C(C)(C)C)c2)cc(C(C)(C)C)c1O`, for which the Potency result in [1], in [2], in assay [3], in assay [4], in [5] and in assay [6] was “inactive” in each case. The Potency entry in [8] and in [10] was “inactive” in each case.

With `CC(=O)OC(C)C[N+](C)(C)C` (stereo not given), the Potency entry in assay [1], in assay [2], in assay [3], in assay [4], in [5] and in [6] was “inactive” each time. For the same compound, the Potency entry in assay [8] was “inactive”.

For `O=P(O)(O)Oc1ccccc1`, the Potency result in assay [1], in assay [2], in [3], in assay [4], in assay [5] and in [6] was “inactive” throughout. For the same compound, in assay [8], the Potency entry was “inactive”. For the same compound, the outcome in [7] and in [9] was inactive.

With `C=C(C)C(=O)OCCC(F)(F)C(F)(F)C(F)(F)C(F)(F)C(F)(F)C(F)(F)F`, the Potency entry in assay [1], in [2], in assay [3], in [4], in assay [5] and in [6] was “inactive” each time. Moreover, the Potency entry in [8] was “inactive”. Also, the call in assay [7] and in assay [9] was inactive.

On to `CCCCCCC(O)CCOC(C)=O` (stereo not given), for which the Potency entry in assay [1], in assay [2], in assay [3], in assay [4], in [5] and in assay [6] was “inactive” throughout. In addition, the Potency entry in assay [8] and in assay [10] was “inactive” in each case. Moreover, the compound was called inactive in assay [7] and in [9].

For `CS(=O)(=O)c1ccc([C@@H](C[C@H]2CCC(=O)C2)C(=O)Nc2cnccn2)cc1Cl`, the Potency entry in assay [1], in [2], in assay [3], in assay [4], in [5] and in assay [6] was “inactive” each time. For the same compound, the Potency result in assay [8] and in assay [10] was “inactive” in each case. In addition, the outcome in [7] and in assay [9] was inactive.

As to `O=C(O)/C=C/c1ccc(O)c(O)c1`, the Potency result in assay [1], in [2], in [3], in assay [4], in assay [5] and in assay [6] was “inactive” each time. Moreover, the Potency entry in [8] and in [10] was “inactive” throughout. Moreover, the compound was classed as inactive in assay [7] and in assay [9].

Take `CCCCCC`: the Potency entry in [1], in assay [2], in assay [3], in assay [4], in assay [5] and in assay [6] was “inactive” in each case. Further, in assay [8], the Potency result was “inactive”. The compound was called inactive in [7] and in [9].

Consider `Nc1ccc(N=Nc2ccc(N)cc2)cc1`, for which the Potency entry in [1], in assay [3], in assay [4], in assay [5], in assay [6] and in assay [8] was “inactive” throughout. The Potency entry in [10] was “inactive”. Further, in assay [2], the Potency was 24.3 µM (active). The result in [7] and in assay [9] was inactive.

For the compound `CCCCCCC(CO)CCCC` (stereo not given), the Potency entry in assay [1], in assay [2], in assay [3], in assay [4], in assay [5] and in assay [6] was “inactive” throughout. The Potency result in assay [8] and in assay [10] was “inactive” in each case. In addition, the result in assay [7] and in [9] was inactive.
